Hits are enriched below; roughly 16% of the tested compounds scored in any of these assays.
uPA generation = qHTS for Inhibitors of Cell Surface uPA Generation | cell surface uPA generation assay, qHTS | Potency, µM (top dose mostly 38.3 µM), for inactives: at the highest dose activity change, negative = inhibition, usual class: inhibitors | hit rate 0.31% among 330,000; active = well fitted inhibition curve with a large enough effect; inconclusive = small, poorly fitted or top-dose-only effect; inactive = no such curve, though single readings can be large or run the other way; tested in mouse RAW 264.7 cells; note: potency is the fitted concentration of half-maximal effect; % is set by controls: 0 for no effect and ±100 for the full control effect; nearly all actives have a fitted effect of over 55% in size
miR-21 reporter = qHTS Assay for Modulators of miRNAs and/orActivators of miR-21; HeLa miR-21 FLuc reporter, luciferase, 48 h; 340,000 tested, under 10 active; AID 2288, 2010; Potency, µM (doses to about 38.3 µM), for the others: top-dose activity change, positive = activation, hits mostly activators;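 note: % of control where 0% means no effect; miR-21 action dims this reporter so a rising signal means less miR-21 action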
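Luminescence from a firefly luciferase reporter carrying a miR-21 binding site downstream, stably expressed under a CMV promoter in HeLa cells that make miR-21 endogenously, reports miRNA modulation after 48 h compound exposure up to approximately 40uM final.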
TDP1 block = qHTS Assay for Inhibitors of Tyrosyl-DNA Phosphodiesterase (TDP1); Potency, µM (doses to about 130 µM), for the others: at the top dose activity change, negative = inhibition, most hits filed as inhibitors; AID 485290, 2010; recombinant TDP1, AlphaScreen DNA substrate cleavage; hit rate 0.28% among 350,000; note: potency is the fitted concentration of half-maximal effect; % is set by controls: 0 for no effect and ±100 for the full control effect; nearly all actives have a fitted effect of over 40% in size
Target sequence (Q9NUW8 whole entry, looked up): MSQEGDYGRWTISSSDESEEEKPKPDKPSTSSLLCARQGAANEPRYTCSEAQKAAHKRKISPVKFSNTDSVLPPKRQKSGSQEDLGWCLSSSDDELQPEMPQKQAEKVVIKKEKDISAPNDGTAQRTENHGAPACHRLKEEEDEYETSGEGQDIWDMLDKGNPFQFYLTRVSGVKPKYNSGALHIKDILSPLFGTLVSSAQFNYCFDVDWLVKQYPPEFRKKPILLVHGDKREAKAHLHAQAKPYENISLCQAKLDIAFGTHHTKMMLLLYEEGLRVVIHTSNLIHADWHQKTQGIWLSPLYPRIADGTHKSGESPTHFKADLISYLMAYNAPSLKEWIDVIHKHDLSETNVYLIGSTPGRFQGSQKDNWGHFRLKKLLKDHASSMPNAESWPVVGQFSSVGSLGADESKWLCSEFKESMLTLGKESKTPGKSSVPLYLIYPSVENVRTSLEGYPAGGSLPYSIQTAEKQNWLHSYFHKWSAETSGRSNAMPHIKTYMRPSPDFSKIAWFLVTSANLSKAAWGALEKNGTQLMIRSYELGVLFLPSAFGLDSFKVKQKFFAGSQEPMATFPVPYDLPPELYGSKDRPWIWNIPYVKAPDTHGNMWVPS
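Enzyme-compound mixtures sat 15 min at room temperature, followed by a 5 min reaction with 15 nM final substrate and 10 min with AlphaScreen beads. Recombinant human Tdp1 was used at 1 nM final.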
TDP1 cell CPT = qHTS for Inhibitors of human tyrosyl-DNA phosphodiesterase 1 (TDP1): qHTS in cells in presence of CPT. chicken DT40 Tdp1-/-;hTDP1 cells + 20 nM CPT, ATP luminescence, 48 h. Potency, µM (titrated, usually from 46.2 µM), for the others: top-dose activity change, negative = growth inhibition, actives largely listed as inhibitors. hit rate 12% among 420,000; note: potency is the fitted concentration of half-maximal effect; % is set by controls: 0 for no effect and ±100 for the full control effect; nearly all actives have a fitted effect of over 55% in size
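Cell growth measured by CellTiter-Glo luminescence after a minimum 48 h, 37 C compound exposure with 20 nM CPT in Tdp1-knockout DT40 cells stably expressing hTDP1, seeded 400/well; qHTS titration format.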
TDP1 cell noCPT = qHTS for Inhibitors of human tyrosyl-DNA phosphodiesterase 1 (TDP1): qHTS in cells in absence of CPT. Potency, µM (titrated, usually from 46.2 µM), without a hit: at the highest dose activity change, negative = growth inhibition, actives largely listed as inhibitors. DT40 Tdp1-/- hTDP1 cells, no CPT, ATP luminescence, 48 h. hit rate 15% among 420,000. AID 686978, 2013; note: potency is the fitted concentration of half-maximal effect; % is set by controls: 0 for no effect and ±100 for the full control effect; nearly all actives have a fitted effect of over 55% in size
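Chicken DT40 Tdp1-/- cells complemented with human TDP1, screened without camptothecin (DMSO vehicle only), 400 cells/well. Compounds pin-transferred, cells incubated at 37 °C for at least 48 hr. Growth read as ATP-dependent luminescence (CellTiter-Glo, 30 min at RT).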
Starred values were filed as active, the others as inactive; [ ] = another dose, or the depositor's remark. Unless noted, calls come from the whole dose curve; as a rule, active = well fitted curve in the direction sought with a large enough effect; inconclusive = small, poorly fitted or top-dose-only effect, or another doubt; inactive = no such curve, though single readings can be large; an effect the other way counts as inactive or inconclusive.

For Cn1c(N)c(C(=O)COC(=O)c2ccccc2C(F)(F)F)c(=O)n(C)c1=O the results were uPA generation 16.6%, TDP1 block -6.4%, TDP1 cell CPT inconclusive and TDP1 cell noCPT inconclusive.
Screening Cc1sc2ncnc(N3CCC(C(=O)NNC(=O)c4ccccc4Cl)CC3)c2c1C returned uPA generation 9.0%, miR-21 reporter 29.0%, TDP1 block 6.0%, TDP1 cell CPT 14.6µM* and TDP1 cell noCPT 20.6µM*.
`COc1ccc(CN2C(=O)c3cccc4cccc2c34)cc1F` gave uPA generation -3.9%, miR-21 reporter 1.3%, TDP1 block 50.1µM*, TDP1 cell CPT -23.1% and TDP1 cell noCPT -23.3%.
Screening CC(=O)N1CCc2cc(S(=O)(=O)CCC(=O)N(C)c3cc(C)ccc3C)ccc21 returned uPA generation -3.8%, miR-21 reporter -8.6%, TDP1 block 2.8%, TDP1 cell CPT -23.1% and TDP1 cell noCPT -6.5%.
For O=c1[nH]c(Cc2ccccc2)nc2scc(-c3ccccc3)c12 the results were uPA generation 8.4%, miR-21 reporter -20.3%, TDP1 block -2.5%, TDP1 cell CPT inconclusive and TDP1 cell noCPT inconclusive.
Screening Cc1oc(-c2ccc(Cl)cc2)nc1CN1CCCC(C(=O)NCc2ccc(Cl)cc2)C1 (configuration not stated) returned miR-21 reporter 2.5%, TDP1 block 2.3%, TDP1 cell CPT inconclusive and TDP1 cell noCPT inconclusive.
Screening CC1(C)CC(NC(=O)CC(c2ccccc2)c2ccccc2)CC(C)(C)N1 returned uPA generation 1.1%, miR-21 reporter -2.8%, TDP1 block -11.4%, TDP1 cell CPT -3.0% and TDP1 cell noCPT -5.3%.
CCCNC(=O)C1(C)CCCN(Cc2ccc(C(F)(F)F)cc2)C1 (configuration not stated) was read as TDP1 cell CPT 20.6µM* and TDP1 cell noCPT inconclusive.
`O=C(CN1CCN(S(=O)(=O)N2CCCCCC2)CC1)Nc1cc(Cl)ccc1Cl` gave uPA generation 1.9%, miR-21 reporter 0.1%, TDP1 cell CPT -29.2% and TDP1 cell noCPT inconclusive.
CCc1nn(CC(=O)Nc2cccc(C(C)=O)c2)c(=O)c2cc3sccc3n12 was read as miR-21 reporter -7.9%, TDP1 block 1.0%, TDP1 cell CPT 18.4µM* and TDP1 cell noCPT inconclusive.
Screening CC(=O)Nc1cccc(S(N)(=O)=O)c1C returned uPA generation -2.7%, miR-21 reporter -0.7%, TDP1 block 4.1%, TDP1 cell CPT -1.0% and TDP1 cell noCPT 14.7%.
Screening COC(=O)c1ccc(/C=C/C(=O)OCC(=O)Nc2sccc2C(N)=O)cc1 returned uPA generation -3.8%, TDP1 block -0.3%, TDP1 cell CPT inconclusive and TDP1 cell noCPT inconclusive.
`COc1ccccc1N1C(=O)c2ccccc2C1=O` gave TDP1 block -0.1%.
`Cn1ccnc1-c1nnn(-c2ccc(Cl)c(Cl)c2)n1` gave uPA generation 13.3%, TDP1 cell CPT -4.7% and TDP1 cell noCPT -3.2%.
`CCCCCCCCCCOCC(O)CN` (configuration not stated) gave TDP1 block 6.2%, TDP1 cell CPT 6.68µM* and TDP1 cell noCPT 6.68µM*.
`O=C(CCn1ccc2cc(S(=O)(=O)N3CCCC3)ccc21)NCc1ccccc1` gave uPA generation -1.2%, miR-21 reporter 4.6%, TDP1 block -1.4%, TDP1 cell CPT -28.6% and TDP1 cell noCPT -7.2%.
For Cc1ccc(C(=O)NCC(c2ccco2)N2CCc3ccccc3C2)cc1C (configuration not stated) the results were uPA generation -3.0%, TDP1 block -6.3%, TDP1 cell CPT 18.4µM* and TDP1 cell noCPT 20.6µM*.
For COc1cccc(/C=N/NC(=O)C(=O)NCc2ccco2)c1O the results were uPA generation inconclusive, miR-21 reporter 9.3%, TDP1 block 9.3%, TDP1 cell CPT 7.31µM* and TDP1 cell noCPT 20.6µM*.
Screening CCN1C(=O)C(Cc2nc3ccccc3c(=O)n2C)c2cc(C)ccc21 (configuration not stated) returned miR-21 reporter -13.0%, TDP1 block -0.9%, TDP1 cell CPT inconclusive and TDP1 cell noCPT 25.9µM*.
For CCCCNC(=O)C1CCC(Cn2c(=O)c3sccc3n(CC(=O)N3CCCC3)c2=O)CC1 (configuration not stated) the results were miR-21 reporter -2.1%, TDP1 block 7.1%, TDP1 cell CPT -3.6% and TDP1 cell noCPT -16.6%.
`O=C(O)c1cccc(N2C(=O)/C(=C/c3ccc(SCc4ccc(Cl)cc4)o3)SC2=S)c1` gave uPA generation 7.9%, miR-21 reporter 14.0%, TDP1 cell CPT 20.6µM* and TDP1 cell noCPT inconclusive.
`Nc1cccc2c1C(=O)N(C(=O)/C=C/c1ccc(F)cc1)C2=O` gave uPA generation -13.5%, miR-21 reporter 20.6%, TDP1 block 0.0%, TDP1 cell CPT 16.4µM* and TDP1 cell noCPT 23.1µM*.
For COc1ccc(C2=NCC(CSc3nnc(-c4ccc5c(c4)OCO5)o3)S2)cc1 (configuration not stated) the results were uPA generation 3.1%, miR-21 reporter -16.8%, TDP1 block 6.1%, TDP1 cell CPT inconclusive and TDP1 cell noCPT inconclusive.
`O=C(NCCc1ccccc1)c1ccc2c(c1)N(Cc1ccccc1)C(=O)c1ccccc1S2=O` (configuration not stated) gave miR-21 reporter 2.1%, TDP1 block -2.3%, TDP1 cell CPT 29.1µM* and TDP1 cell noCPT inconclusive.
`COc1ccc(C2CC(c3cccs3)n3nc(N)nc3N2)cc1` (configuration not stated) gave uPA generation -17.1%, miR-21 reporter -22.0%, TDP1 block 2.6%, TDP1 cell CPT 23.1µM* and TDP1 cell noCPT inconclusive.
Cc1cc(N2CCCC2=O)ccc1S(=O)(=O)NC1CCCCC1 was read as uPA generation 2.2%, miR-21 reporter -6.2%, TDP1 block -2.6%, TDP1 cell CPT inconclusive and TDP1 cell noCPT 20.6µM*.
Screening O=C(NCC(=O)N1CCN(C/C=C/c2ccccc2)CC1)c1ccc(OC(F)F)cc1 returned uPA generation -0.8%, TDP1 block 1.8%, TDP1 cell CPT inconclusive and TDP1 cell noCPT 14.6µM*.
O=C(NC(=S)N1CCN(c2ccc(F)cc2)CC1)c1ccccc1 was read as TDP1 cell CPT inconclusive and TDP1 cell noCPT 20.6µM*.
